# From PubChem
# Only some compounds are listed: those with a hit (about 11% of all), similar ones and a draw of the others.
# HCV inh – qHTS Assay for Inhibitors of Hepatitis C Virus (HCV). Huh7.5.1 HCVcc-Cre infection, luciferase reporter, 44 h. Potency, µM (doses to about 41.8 µM), for inactives: top-dose activity change, negative = inhibition, most hits filed as inhibitors. actives 3.4% (n = 340,000); also: % is scaled to controls: 0 for no effect and ±100 for the full control effect
#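 Reporter virus HCVcc-Cre (~0.5 moi) infects cells exposed to compound; seeding density 1,000 cells/well with 4 h settling beforehand. Luminescence, 15 sec read, taken 44 h post-infection following a 15 min RT substrate incubation.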
# Pf growth 96h – Primary qHTS for delayed death inhibitors of the malarial parasite plastid, 96 hour incubation; P. falciparum luciferase reporter growth, 96 h; AID 504834, 2011; Potency, µM (doses to about 28.7 µM), without a hit: top-dose activity change, negative = inhibition, actives largely listed as inhibitors; actives 6.9% (n = 320,000); also: % is scaled to controls: 0 for no effect and ±100 for the full control effect
#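 Delayed-death screen, second-generation endpoint: infected erythrocytes, 2% hematocrit, 0.05% parasitemia final; 96 hours at 37 C, 5% CO2; luciferase detection reagent; luminescence decrease equals reduced growth.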
# VACV mCherry inh – qHTS for Stage-Specific Inhibitors of Vaccinia Orthopoxvirus: mCherry Reporter Primary qHTS; Vaccinia virus mCherry reporter infection, fluorescence; actives 0.63% (n = 310,000); Potency, µM (highest dose often 36.5 µM), for the others: top-dose activity change, negative = inhibition, most hits filed as inhibitors; calls by dose curve; tested in A549 cells; also: % is scaled to controls: 0 for no effect and ±100 for the full control effect; nearly all actives have a fitted effect of over 35% in size
# NS1 inh – qHTS Assay for Inhibitors of Influenza NS1 Protein Function; Potency, µM (doses to about 46.1 µM), inactives show at the top dose activity, positive = more growth; AID 2326, 2010; actives 0.4% (n = 270,000); calls by dose curve; also: actives are rising curves; nearly all actives have a fitted effect of over 50% in size
#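 Growth recovery, yeast-based: influenza A NS1 expressed in S. cerevisiae causes slow growth, and suppressors are detected by OD600. The parent strain without NS1 is used as positive control.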
# Pf growth 48h – Primary qHTS for delayed death inhibitors of the malarial parasite plastid, 48 hour incubation | P. falciparum luciferase growth in erythrocytes, 48 h | Potency, µM (titrated, usually from 28.7 µM), inactives show at the highest dose activity change, negative = inhibition, actives largely listed as inhibitors | actives 5.9% (n = 310,000) | AID 504832, 2011; also: % is scaled to controls: 0 for no effect and ±100 for the full control effect
#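 Parasite viability was followed by luminescence of a genomically integrated firefly luciferase. Cultures held 0.1% parasitemia at 2% hematocrit (final), incubated under 5% CO2 at 37 C.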
# Vaccinia Venus – qHTS for Stage-Specific Inhibitors of Vaccinia Orthopoxvirus: Venus Reporter Primary qHTS | Vaccinia virus Venus reporter expression, fluorescence | Potency, µM (highest dose often 36.5 µM), without a hit: at the highest dose activity change, negative = inhibition, hits mostly inhibitors | actives 0.46% (n = 330,000) | AID 720580, 2013; calls by dose curve; tested in A549 cells; also: % is scaled to controls: 0 for no effect and ±100 for the full control effect; nearly all actives have a fitted effect of over 30% in size
# * hit, by the source's call; i = inactive; ? = inconclusive; · = no result shown; [ ] = dose if it differs, or a comment. Unless noted, calls follow the shape of the dose curve; as a rule, active = well fitted inhibition curve with a large enough effect; inconclusive = small, poorly fitted or top-dose-only effect, or another doubt; inactive = no such curve, though single readings can be large or run the other way. Potency is read from the fitted curve at half-maximal effect.
SMILES,HCV inh,Pf growth 96h,VACV mCherry inh,NS1 inh,Pf growth 48h,Vaccinia Venus
COc1ccc(N2CCN(C(=O)c3cccc(S(=O)(=O)N4CCOCC4)c3)CC2)cc1,14.3%,-23.2%,·,·,-15.0%,·
CCCCCCNC(=O)N[C@H](Cc1ccc(O)cc1)C(=O)NCCC[C@H]1CN2C(=NC[C@H]2CCC)N1CC1CCC1,·,2.94µM*,·,-51.3%,7.38µM*,·
Cc1ccc(-c2noc(CCCC(=O)NC3CCCC3)n2)cc1,?,28.9%,-15.8%,-9.3%,-28.2%,-6.0%
CC(C#N)Sc1ccc(S(=O)(=O)N2CCCCC2)cn1 (configuration not stated),6.4%,-13.7%,·,·,-25.0%,·
CC(C)CCNC(=O)c1cc(C(=O)c2cc(Br)ccc2O)cn(CCC(C)C)c1=O,?,0.415µM*,i,·,1.04µM*,15.7%
CC1CCCC(NC(=O)CCS(=O)(=O)c2ccc3c(c2)NC(=O)CS3)C1C (configuration not stated),0.8%,13.1µM*,-9.2%[7.34 µM],3.1%,-9.9%,-5.5%[7.34 µM]
O=C(NCCc1c[nH]c2ccccc12)OCCCCOC(=O)NCCc1c[nH]c2ccccc12,?,?,-27.3%,·,10.4µM*,?
CCOc1ccc(C(=O)CCC(=O)Nc2ccc(C)cn2)cc1,-5.7%,?,-10.5%,·,?,-1.8%
Cc1ccc(C)c(Cn2c(O)c(N=NC(=S)Nc3ccccc3F)c3ccccc32)c1,3.16µM*,11.1%,·,·,?,·
COC(=O)N/N=C(C)\C=C\c1ccco1,-3.6%,?,·,10.7%,12.4%,·
CCCn1c(SCC(=O)c2c(N)n(C3CC3)c(=O)[nH]c2=O)nnc1-c1ccncc1,14.7%,?,·,·,?,·
Fc1ccc(C(c2nnnn2Cc2ccccc2)N2CCSCC2)cc1 (configuration not stated),12.2%,·,-15.8%,-32.1%,?,-13.7%
Cc1ccc(-c2cc(C(=O)N/N=C/c3c[nH]c4ccccc34)n[nH]2)o1,-1.5%,3.7%,·,9.4%,3.9%,·
CCC(C)(C)NC(=O)C(c1ccc(F)cc1)N(Cc1ccccc1)C(=O)c1cnccn1 (configuration not stated),1.41µM*,0.0%,i,·,?,-8.1%
CC1CC1C(=O)N(CCC1=CCCCC1)c1c(N)n(Cc2ccccc2)c(=O)[nH]c1=O (configuration not stated),-8.8%,?,-18.2%,·,?,-11.3%
CCCCCOc1ccc(C(=O)CCN2CCOCC2)cc1,1.0%,2.33µM*,-7.1%,-26.5%,?,-23.5%
O=C(CSc1nc2c(cnn2-c2ccc(F)cc2)c(=O)[nH]1)Nc1nccs1,0.4%,12.5%,0.0%,-2.6%,38.1%,-4.1%
COCCCN1C(=O)C(=O)/C(=C(/O)c2ccc(S(=O)(=O)N3CCCCC3)cc2)C1c1ccc(F)cc1 (configuration not stated),12.3%,?,·,-1.4%,-23.8%,·
CCC(=O)N1CCc2cc(S(=O)(=O)NCCC(=O)N3CCc4ccccc4C3)ccc21,?,20.9%,·,6.7%,?,·
O=C(OC1CCOC1=O)c1cc(-c2ccccc2)nc2ccccc12 (configuration not stated),17.7%,-21.5%,·,-4.2%,·,·
COc1ccc(C(=O)C(CN2CCCC2)c2ccccc2)cc1 (configuration not stated),?,3.6%,11.2µM*,-42.1%,13.1µM*,?
N#Cc1ncc(Cc2ccccc2)nc1C#N,-16.2%,?,·,-73.5%,?,·
Cc1ccccc1Cn1c(O)c(N=NC(=S)Nc2ccccc2F)c2ccccc21,2.24µM*,6.3%,·,·,1.47µM*,·
O=C(NCc1ccc(Cl)cc1)C(=O)NCC1OCCN1S(=O)(=O)c1ccc2c(c1)OCCO2 (configuration not stated),?,-28.9%,-15.2%,?,11.1%,-19.5%
COC1C=CO[C@@]2(C)Oc3c(C)c(O)c4c(O)c(c(C=NN5CCN(C)CC5)c(O)c4c3C2=O)NC(=O)/C(C)=C\C=CC(C)C(O)[C@@H](C)C(O)C(C)[C@H](OC(C)=O)C1C (some centres not stated),·,0.601µM*,·,·,0.953µM*,·
SMILES,HCV inh,Pf growth 96h,VACV mCherry inh,NS1 inh,Pf growth 48h,Vaccinia Venus
CCOC(=O)c1sc(=S)n(-c2ccc(Cl)cc2)c1C,-8.7%,?,-15.2%,-9.4%,5.22µM*,-11.5%
COc1ccc(NC(=O)c2cc(S(=O)(=O)N3CCOCC3)cn2C)c(OC)c1,-7.1%,-13.7%,43.5%,0.1%,-1.2%,-0.8%
CCOC(=O)c1[nH]c2ccccc2c1NC(=O)CN1CCCCC1,?,?,·,-3.6%,-10.4%,0.4%
O=C(c1ccccc1)c1cc(F)c(N2CCOCC2)cc1Cl,-1.4%,9.28µM*,?,-54.7%,9.3%,?
CC(=O)c1cccc(NC(=O)c2cc(-c3ccncc3)nc3ccccc23)c1,?,?,·,·,11.7µM*,·
CN(c1ccccc1)c1nc(N)c([N+](=O)[O-])c(Nc2ccccc2)n1,5.62µM*,-40.0%,·,-0.5%,?,·
COC(=O)C1(C)NC(c2cccc(C)c2)C2C(=O)N(c3ccc(F)cc3)C(=O)C21 (configuration not stated),6.0%,3.7µM*,·,8.9%,-4.0%,·
O=S(=O)(NCCc1ccccc1F)c1cccc(S(=O)(=O)N2CCOCC2)c1,5.5%,6.57µM*,-7.6%,-18.5%,-4.5%,-5.1%
Cc1cccc(NC(=S)N(CCCN2CCOCC2)Cc2ccccn2)c1,19.6%,?,-7.0%,6.9%,-2.7%,-4.7%
O=[N+]([O-])c1ccc(N2CCN(S(=O)(=O)c3ccc(Cl)cc3)CC2)cc1NCc1cccnc1,2.8%,?,-10.3%,0.7%,7.38µM*,-3.4%
CCSc1nc2c(sc3ccccc32)c(=O)n1C(C)C,-26.7%,13.1µM*,·,-17.0%,·,·
CCc1cccc(OCC(=O)Nc2cc(S(=O)(=O)N3CCOCC3)ccc2N2CCCC2)c1,?,8.28µM*,·,2.7%,?,·
Cc1ccc(S(=O)(=O)NCC(=O)NC2CC2)cc1,19.7%,-63.1%,-14.4%,-0.4%,12.7%,-2.5%
Cc1ccc(CN2CCN(Cc3ccncc3)CC2CCO)o1 (configuration not stated),20.8%,?,i,2.2%,10.1%,-4.2%
COCCCn1c(=S)[nH]c2c(sc3ccccc32)c1=O,-11.9%,10.4µM*,17.4%,·,18.5%,1.2%
O=C1CC(O)(C(F)(F)F)Oc2c1ccc1ccccc21 (configuration not stated),-28.9%,·,i,-142.7%,22.0%,-12.2%
O=C(Nc1cccc(S(=O)(=O)NC2=NCCCCC2)c1)c1cc(-c2ccco2)nc2ccccc12,?,?,-14.0%,0.3%,?,-14.4%
CCOC(=O)c1sc(=S)n(-c2ccc(OC)cc2)c1C,4.9%,?,i,-1.6%,13.1µM*,-7.5%
